For 30 molecules, inhibition results are on record in PubChem BioAssay AID2315 (National Center for Advancing Translational Sciences (NCATS), 2010).

Molecules are shown by their SMILES. Hit rate of the full screen: of about 290,000 compounds, about 27,000 (9.3%) were called active. For the sample, actives were picked, then their nearest neighbours and some compounds at random. Values without a mark were called inactive. Cut-off read from the data, not from the text of the source: active = inhibition mostly above about 28% (no sharp cut-off); inactive = mostly below about 43%.

The experiment in a line: A qHTS for Small Molecule Inhibitors of Shiga Toxin. Note: 0% is about no effect. Particulars: Vero cells, Shiga toxin protein synthesis inhibition reporter; at 38.7 µM, stronger effect = higher value. On the technique in general: qHTS replaces the single test concentration by a dilution series.
A word on the inhibition: it is the change of the read-out against control, counted positive when it falls. For the molecule `O=C(Nn1cnc2ccccc2c1=O)c1ccccc1`, the inhibition is 58.6%. As to `c1cnc(N2CCN(c3ccc4ccccc4n3)CC2)nc1`, the inhibition is 71.6% (active). For the molecule `O=C(Nc1ccc(Sc2ccc(Br)cc2)cc1)c1ccco1`, the inhibition was 60.3% (active). The value for `Cc1cc(=O)n2[nH]c(-c3cccc(Cl)c3)cc2n1` was 39.8%. `Brc1cccc(-c2nnc3n2CCC3)c1`: the inhibition was -4.22%. In the case of `O=C(Nc1ccc(Cl)cn1)c1ccc2c(c1)OCCO2`, the inhibition was 32.4%.

Take `CC(=O)Nc1ccc(NC(=O)CCCNC(=O)c2ccc(Cl)cc2)cc1`: the inhibition was 3.88%. The value for `COc1ccc(-c2nc(CCNC(=O)c3ccc(Br)o3)cs2)cc1` was 20.3% (active); that for `CCOC(=O)C1=C(C)Nc2nc3ccccc3n2C1c1cccs1` (stereo not given) was -8.56%; that for `CN(Cc1ccccc1)C(=O)c1ccc(NC2=NC3CS(=O)(=O)CC3S2)cc1` (stereo not given) was -3%. Turning to `CCOC(=O)C1(CCOC)CCN(Cc2ccc(C(=O)OC)cc2)CC1`, the inhibition was 74.5% (active).

Consider `Cc1nn(CC(=O)Nc2nc3ccccc3s2)c(C)c1[N+](=O)[O-]`, for which the inhibition was 26.1%. For `CCN1CCN(CCNC(=O)c2ccc3c(c2)NC(=O)/C(=C\c2ccc(OC)c(OC)c2)S3)CC1`, the inhibition was -8.25%. With `CC(C)CC(=O)N1CCN(Cc2cccc(Cl)c2)CC1`, the inhibition was -12.6%. Regarding `Cc1cccc(OCC(O)Cn2c(N3CCCCC3)nc3c2c(=O)[nH]c(=O)n3C)c1` (stereo not given), the inhibition was 35.6%. `O=C(NCCN1CCCC(O)C1)c1cc(COc2c(F)cccc2F)on1` (stereo not given): the inhibition was -6.84%. In the case of `COc1cccc(-c2nnc(N(C)C(=O)c3ccno3)s2)c1` it was 30.2%; in that of `O=S(=O)(Nc1cccc(Oc2ccc(Cl)cc2)n1)c1ccc(F)cc1`, 1.95%.

Regarding `CS(=O)(=O)Nc1cccc(C2=NN(S(=O)(=O)c3ccccc3)C(c3cccs3)C2)c1` (stereo not given), the inhibition is -11%. In the case of `CC12CN3CCN(CC(C3)/C1=N\NC(=O)c1ccccc1N)C2` it was 60.8% (active).

In the case of `C/C(=N/NS(=O)(=O)c1ccccc1)c1ccc(NC(=O)C(F)(F)F)cc1`, the inhibition was -9.75%. In the case of `CC(=O)NC(=S)Nc1ccc(NC(=O)c2cccnc2)cc1` it was 24.9%; in that of `CC(=O)OCc1cc2cc(C)ccc2[nH]c1=O`, -8.28%; in that of `Cc1cccc(C(=O)Nc2nnc(S(=O)(=O)N3CCCCCC3)s2)c1`, 13.6%.

Regarding `CCOc1ccc(N(CC)S(=O)(=O)c2cccc3nsnc23)cc1`, the inhibition is -2.2%. For the molecule `CNS(=O)(=O)c1cccc(C(=O)NCC2CCCCC2)c1`, the inhibition was 10.6%. `Cn1c(=O)c2c(nc(OCc3cccnc3)n2Cc2ccccc2)n(C)c1=O`: the inhibition is 39.2% (active). For the molecule `COC(=O)c1sccc1NC(=O)c1ccc(Cl)cc1`, the inhibition is -2.96%.

For `CCn1c(=S)sc2c(=O)n(CC(=O)Nc3cccc(Br)c3)c(C)nc21`, the inhibition is 13.8%. On to `O=[N+]([O-])c1cccc(/C([O-])=C(/C(=S)Nc2ccccc2F)[n+]2ccccc2)c1`, for which the inhibition was 83.4% (active).
